Data: the supplement of paper PMC10849652
Of roughly 7,900 targets only a part is listed; those with a hit were picked by preference. About 0.6% of all pairs of compound and target were hits. Values without a mark were called inactive.

Legend:
Assay in all cases: log2 fold change, soluble protein after heating vs DMSO (PISA); higher = thermal stabilisation; K562 cells, 10 uM, 30 min; active = over 0.2 and 3.5 SD of the protein, either way, in both replicates (recomputed)
bafetinib = compound: Cc1ccc(NC(=O)c2ccc(CN3CC[C@H](N(C)C)C3)c(C(F)(F)F)c2)cc1Nc1nccc(-c2cncnc2)n1 [bafetinib]
Procedure, shortened: (§1)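 Values are thermal stability changes relative to control samples and are taken from duplicates. They are stated as log2 fold changes. Before quantification by TMTpro 16plex LC-MS/MS with equalised channel sums, K562 cells at 2×10^6 cells/mL were treated with 10 μM compound for 30 min, heated in aliquots for 3 min across 48°C-58°C, pooled, extracted in PBS with 0.5% NP-40 at 4°C, and centrifuged at 21,000xg for 90 min to give the soluble supernatant.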

[1] = compound: Cc1cccc(CC(=O)N2CCc3c2ccc(-c2cn(C)c4ncnc(N)c24)c3F)n1
Procedure, shortened: as §1

nilotinib = compound: Cc1cn(-c2cc(NC(=O)c3ccc(C)c(Nc4nccc(-c5cccnc5)n4)c3)cc(C(F)(F)F)c2)cn1 [nilotinib]
Procedure, shortened: as §1

[2] = compound: Cc1nc(Nc2n[nH]c3c2CN(C(=O)N[C@H](CN(C)C)c2ccccc2)C3(C)C)c2sccc2n1
Procedure, shortened: as §1

dasatinib = compound: Cc1nc(Nc2ncc(C(=O)Nc3c(C)cccc3Cl)s2)cc(N2CCN(CCO)CC2)n1 [dasatinib]
Procedure, shortened: as §1

[3] = compound: Cc1ncc(-c2ccnc(Nc3ccc(S(C)(=O)=O)cc3)n2)n1C(C)C
Procedure, shortened: as §1

[4] = compound: Cn1cc(-c2ccc3c(c2)CCN3C(=O)Cc2cccc(C(F)(F)F)c2)c2c(N)ncnc21
Procedure, shortened: as §1

[5] = compound: Cn1cc(-c2ccc3nnc(C(F)(F)c4ccc5ncccc5c4)n3n2)cn1
Procedure, shortened: as §1

tipifarnib = compound: Cn1cncc1[C@@](N)(c1ccc(Cl)cc1)c1ccc2c(c1)c(-c1cccc(Cl)c1)cc(=O)n2C [tipifarnib]
Procedure, shortened: as §1

mubritinib = compound: FC(F)(F)c1ccc(/C=C/c2nc(COc3ccc(CCCCn4ccnn4)cc3)co2)cc1 [mubritinib]
Procedure, shortened: as §1

[6] = compound: NC(=O)Nc1cc(-c2cccc(F)c2)sc1C(=O)N[C@H]1CCCNC1
Procedure, shortened: as §1

[7] = compound: NC(=O)c1cnc(N[C@@H]2CCCC[C@@H]2N)nc1Nc1cccc(-n2nccn2)c1
Procedure, shortened: as §1

[8] = compound: NC1(c2ccc(-c3nc4ccn5c(=O)[nH]nc5c4cc3-c3ccccc3)cc2)CCC1
Procedure, shortened: as §1

[9] = compound: NCC(=O)Nc1ccc(-n2nc(C(F)(F)F)cc2-c2ccc3c(ccc4ccccc43)c2)cc1
Procedure, shortened: as §1

entinostat = compound: Nc1ccccc1NC(=O)c1ccc(CNC(=O)OCc2cccnc2)cc1 [entinostat]
Procedure, shortened: as §1

vorinostat = compound: O=C(CCCCCCC(=O)Nc1ccccc1)NO [vorinostat]
Procedure, shortened: as §1

citarinostat = compound: O=C(CCCCCCNC(=O)c1cnc(N(c2ccccc2)c2ccccc2Cl)nc1)NO [citarinostat]
Procedure, shortened: as §1

silmitasertib = compound: O=C(O)c1ccc2c(c1)nc(Nc1cccc(Cl)c1)c1ccncc12 [silmitasertib]
Procedure, shortened: as §1

[10] = compound: O=C1NC(=O)C(c2cnc3ccccn23)=C1c1cn2c3c(cc(F)cc13)CN(C(=O)N1CCCCC1)CC2
Procedure, shortened: as §1

[11] = compound: c1cc(OCCN2CCCCC2)cc(-c2n[nH]c3ccc(-c4nnc[nH]4)cc23)c1
Procedure, shortened: as §1

Chain of UniProt P23786 (P23786 whole entry, looked up): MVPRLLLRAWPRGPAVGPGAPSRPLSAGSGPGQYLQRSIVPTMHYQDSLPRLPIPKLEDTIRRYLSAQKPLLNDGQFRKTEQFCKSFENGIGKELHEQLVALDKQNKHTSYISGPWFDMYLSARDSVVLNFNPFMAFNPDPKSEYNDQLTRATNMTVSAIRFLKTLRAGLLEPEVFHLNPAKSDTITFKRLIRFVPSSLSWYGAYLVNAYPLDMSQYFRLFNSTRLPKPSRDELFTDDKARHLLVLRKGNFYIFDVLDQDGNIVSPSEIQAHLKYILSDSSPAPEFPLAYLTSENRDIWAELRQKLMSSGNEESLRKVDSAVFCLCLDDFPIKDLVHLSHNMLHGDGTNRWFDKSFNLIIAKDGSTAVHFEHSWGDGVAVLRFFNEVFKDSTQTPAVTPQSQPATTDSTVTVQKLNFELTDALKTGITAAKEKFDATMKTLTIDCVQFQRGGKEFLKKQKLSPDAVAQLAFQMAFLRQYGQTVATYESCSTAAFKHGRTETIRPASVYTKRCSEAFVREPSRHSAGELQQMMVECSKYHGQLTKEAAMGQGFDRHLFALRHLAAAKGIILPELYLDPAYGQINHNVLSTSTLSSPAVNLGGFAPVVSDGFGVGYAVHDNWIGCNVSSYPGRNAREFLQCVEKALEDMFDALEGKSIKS
Chain of UniProt Q8IWV2 (Q8IWV2 whole entry, looked up): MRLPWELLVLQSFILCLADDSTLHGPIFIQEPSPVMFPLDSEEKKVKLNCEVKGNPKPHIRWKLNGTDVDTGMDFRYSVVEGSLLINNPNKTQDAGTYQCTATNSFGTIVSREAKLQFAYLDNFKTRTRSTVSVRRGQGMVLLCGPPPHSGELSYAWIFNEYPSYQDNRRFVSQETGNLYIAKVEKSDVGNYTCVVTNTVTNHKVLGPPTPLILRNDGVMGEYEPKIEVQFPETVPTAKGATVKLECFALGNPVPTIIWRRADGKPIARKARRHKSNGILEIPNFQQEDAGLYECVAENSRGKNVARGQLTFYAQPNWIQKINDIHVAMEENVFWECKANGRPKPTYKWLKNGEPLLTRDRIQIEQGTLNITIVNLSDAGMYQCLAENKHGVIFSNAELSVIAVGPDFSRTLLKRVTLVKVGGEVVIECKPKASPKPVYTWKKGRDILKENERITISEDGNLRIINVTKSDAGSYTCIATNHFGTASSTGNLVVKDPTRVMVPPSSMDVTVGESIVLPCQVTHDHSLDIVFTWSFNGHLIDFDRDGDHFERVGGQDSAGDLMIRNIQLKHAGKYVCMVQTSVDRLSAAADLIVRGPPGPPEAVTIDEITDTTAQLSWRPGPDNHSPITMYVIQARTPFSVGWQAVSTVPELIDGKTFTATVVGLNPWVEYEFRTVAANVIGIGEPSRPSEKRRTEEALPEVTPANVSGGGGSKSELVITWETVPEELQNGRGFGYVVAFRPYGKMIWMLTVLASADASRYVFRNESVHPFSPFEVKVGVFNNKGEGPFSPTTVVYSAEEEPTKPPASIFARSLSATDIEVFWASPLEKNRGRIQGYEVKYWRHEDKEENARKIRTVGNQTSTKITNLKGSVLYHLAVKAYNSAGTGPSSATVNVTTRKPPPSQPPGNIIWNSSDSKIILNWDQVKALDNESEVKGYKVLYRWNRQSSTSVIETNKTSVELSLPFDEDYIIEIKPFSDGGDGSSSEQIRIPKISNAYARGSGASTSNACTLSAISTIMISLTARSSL
Chain of UniProt P55060 (P55060 whole entry, looked up): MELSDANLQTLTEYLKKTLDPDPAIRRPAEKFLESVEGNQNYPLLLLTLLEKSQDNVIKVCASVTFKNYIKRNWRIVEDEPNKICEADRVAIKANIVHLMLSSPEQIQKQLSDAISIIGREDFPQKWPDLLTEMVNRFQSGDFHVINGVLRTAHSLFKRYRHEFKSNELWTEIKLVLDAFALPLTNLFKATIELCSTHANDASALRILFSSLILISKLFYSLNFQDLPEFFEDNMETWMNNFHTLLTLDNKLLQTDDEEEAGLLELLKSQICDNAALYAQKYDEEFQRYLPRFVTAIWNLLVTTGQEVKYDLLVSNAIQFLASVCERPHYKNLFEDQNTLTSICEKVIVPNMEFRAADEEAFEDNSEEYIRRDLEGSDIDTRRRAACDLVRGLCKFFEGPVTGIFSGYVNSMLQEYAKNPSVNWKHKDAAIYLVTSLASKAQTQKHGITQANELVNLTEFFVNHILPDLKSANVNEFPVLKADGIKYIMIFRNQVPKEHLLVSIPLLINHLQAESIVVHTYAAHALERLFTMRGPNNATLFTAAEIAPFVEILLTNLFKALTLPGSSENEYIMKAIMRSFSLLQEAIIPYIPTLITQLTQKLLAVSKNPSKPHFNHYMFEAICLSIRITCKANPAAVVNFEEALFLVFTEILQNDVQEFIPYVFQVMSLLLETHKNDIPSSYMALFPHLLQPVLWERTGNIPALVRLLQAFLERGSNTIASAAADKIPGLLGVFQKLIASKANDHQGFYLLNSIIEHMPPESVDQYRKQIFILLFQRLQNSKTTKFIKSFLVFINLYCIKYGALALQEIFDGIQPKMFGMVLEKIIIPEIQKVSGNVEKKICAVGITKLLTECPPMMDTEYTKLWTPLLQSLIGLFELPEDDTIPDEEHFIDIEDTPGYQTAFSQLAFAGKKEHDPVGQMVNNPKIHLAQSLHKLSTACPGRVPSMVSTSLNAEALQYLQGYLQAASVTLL
Chain of UniProt P46108 (P46108 whole entry, looked up): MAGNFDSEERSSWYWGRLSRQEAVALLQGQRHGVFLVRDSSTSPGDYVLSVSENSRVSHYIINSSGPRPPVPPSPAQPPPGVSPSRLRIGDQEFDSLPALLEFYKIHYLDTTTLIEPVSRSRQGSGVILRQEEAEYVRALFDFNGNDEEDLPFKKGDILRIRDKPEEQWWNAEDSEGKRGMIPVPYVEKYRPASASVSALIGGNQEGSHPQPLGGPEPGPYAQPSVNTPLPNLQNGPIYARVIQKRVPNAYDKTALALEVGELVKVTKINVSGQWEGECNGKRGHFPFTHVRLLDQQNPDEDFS
Chain of UniProt Q8N1G2 (Q8N1G2 whole entry, looked up): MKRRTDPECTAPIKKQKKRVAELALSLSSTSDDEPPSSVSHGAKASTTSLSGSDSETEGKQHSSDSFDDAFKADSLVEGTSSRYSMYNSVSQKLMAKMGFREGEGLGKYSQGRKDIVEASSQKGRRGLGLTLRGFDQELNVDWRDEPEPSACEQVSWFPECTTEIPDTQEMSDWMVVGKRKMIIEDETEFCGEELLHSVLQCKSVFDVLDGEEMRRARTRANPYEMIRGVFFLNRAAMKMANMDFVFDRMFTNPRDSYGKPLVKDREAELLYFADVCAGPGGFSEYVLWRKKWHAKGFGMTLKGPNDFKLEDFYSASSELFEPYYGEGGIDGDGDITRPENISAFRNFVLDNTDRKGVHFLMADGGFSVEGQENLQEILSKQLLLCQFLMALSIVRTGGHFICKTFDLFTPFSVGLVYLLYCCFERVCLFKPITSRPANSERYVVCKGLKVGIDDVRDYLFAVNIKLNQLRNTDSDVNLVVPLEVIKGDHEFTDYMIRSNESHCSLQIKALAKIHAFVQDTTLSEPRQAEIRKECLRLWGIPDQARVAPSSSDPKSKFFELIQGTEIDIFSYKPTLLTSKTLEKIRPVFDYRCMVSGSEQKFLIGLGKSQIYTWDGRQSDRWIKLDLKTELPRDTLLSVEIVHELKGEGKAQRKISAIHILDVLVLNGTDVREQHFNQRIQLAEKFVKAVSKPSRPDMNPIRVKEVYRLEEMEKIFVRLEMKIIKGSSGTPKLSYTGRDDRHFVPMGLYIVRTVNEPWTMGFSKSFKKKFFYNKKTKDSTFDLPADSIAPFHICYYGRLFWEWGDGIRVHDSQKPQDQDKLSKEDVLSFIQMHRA
Chain of UniProt O15182 (O15182 whole entry, looked up): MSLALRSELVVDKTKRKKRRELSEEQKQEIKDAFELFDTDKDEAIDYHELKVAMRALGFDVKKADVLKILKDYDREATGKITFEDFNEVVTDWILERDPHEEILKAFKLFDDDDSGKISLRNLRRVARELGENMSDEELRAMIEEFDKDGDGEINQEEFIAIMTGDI
Chain of UniProt P19784 (P19784 whole entry, looked up): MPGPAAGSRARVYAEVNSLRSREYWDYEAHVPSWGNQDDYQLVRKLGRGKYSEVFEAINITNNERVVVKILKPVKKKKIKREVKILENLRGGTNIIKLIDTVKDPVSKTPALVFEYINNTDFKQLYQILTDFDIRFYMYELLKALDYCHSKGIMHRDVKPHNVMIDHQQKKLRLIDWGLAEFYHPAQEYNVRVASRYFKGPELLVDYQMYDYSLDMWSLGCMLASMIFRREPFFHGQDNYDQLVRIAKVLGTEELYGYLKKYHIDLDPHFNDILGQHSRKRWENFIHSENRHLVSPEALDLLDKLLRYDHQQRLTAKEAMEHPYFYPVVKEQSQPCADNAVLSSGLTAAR
Chain of UniProt Q8N684 (Q8N684 whole entry, looked up): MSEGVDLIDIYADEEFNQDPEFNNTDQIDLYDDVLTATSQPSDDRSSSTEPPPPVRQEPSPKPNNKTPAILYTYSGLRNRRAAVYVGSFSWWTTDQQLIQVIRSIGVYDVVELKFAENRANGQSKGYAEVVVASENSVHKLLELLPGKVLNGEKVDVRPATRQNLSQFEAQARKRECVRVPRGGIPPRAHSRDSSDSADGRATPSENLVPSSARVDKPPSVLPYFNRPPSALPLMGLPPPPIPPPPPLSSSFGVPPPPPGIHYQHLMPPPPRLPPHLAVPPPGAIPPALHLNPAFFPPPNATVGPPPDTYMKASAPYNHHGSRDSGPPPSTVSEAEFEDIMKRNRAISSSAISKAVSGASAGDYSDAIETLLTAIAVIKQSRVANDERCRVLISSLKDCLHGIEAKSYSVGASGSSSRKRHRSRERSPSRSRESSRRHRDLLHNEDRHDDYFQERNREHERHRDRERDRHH
Chain of UniProt P60033 (P60033 whole entry, looked up): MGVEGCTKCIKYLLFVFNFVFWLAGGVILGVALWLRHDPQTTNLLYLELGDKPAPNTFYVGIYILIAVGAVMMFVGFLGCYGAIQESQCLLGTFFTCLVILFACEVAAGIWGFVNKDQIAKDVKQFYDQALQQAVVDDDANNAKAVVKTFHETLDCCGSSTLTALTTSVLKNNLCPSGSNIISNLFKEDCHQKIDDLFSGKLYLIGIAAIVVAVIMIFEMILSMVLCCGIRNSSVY

| Target | log2 fold change (bafetinib) | log2 fold change [1] | log2 fold change (nilotinib) | log2 fold change [2] | log2 fold change (dasatinib) | log2 fold change [3] | log2 fold change [4] | log2 fold change [5] | log2 fold change (tipifarnib) | log2 fold change (mubritinib) | log2 fold change [6] | log2 fold change [7] | log2 fold change [8] | log2 fold change [9] | log2 fold change (entinostat) | log2 fold change (vorinostat) | log2 fold change (citarinostat) | log2 fold change (silmitasertib) | log2 fold change [10] | log2 fold change [11] |
| --- | --- | --- | --- | --- | --- | --- | --- | --- | --- | --- | --- | --- | --- | --- | --- | --- | --- | --- | --- | --- |
| CCNK isoform 4 (UniProt O75909) | 0.106 | -0.021 | 0.045 | 0.046 | -0.013 | -0.025 | -0.118 | -0.069 | 0.096 | 0.006 | -0.053 | -0.104 | 0.044 | -0.091 | -0.044 | -0.021 | -0.007 | -0.046 | 0.006 | -0.305 (active) |
| CAMKK2 (UniProt Q96RR4) | 0.04 | -0.144 | -0.008 | 0.226 | 0 | -0.14 | -0.083 | 0.102 | -0.076 | -0.024 | -0.088 | -0.389 | -0.113 | -0.047 | 0.015 | 0.323 | -0.144 | 0.128 | -0.038 | 0.036 |
| CPT2 (UniProt P23786) | -0.115 | 0.008 | 0.096 | -0.003 | 0.217 | 0.047 | 0.268 | 0.265 | -0.076 | 0.763 (active) | -0.045 | -0.264 | 0.193 | -0.052 | 0.174 | -0.097 | -0.109 | -0.08 | 0.014 | 0.157 |
| CRK (UniProt P46108) | -0.586 (active) | -0.02 | -0.826 (active) | -0.136 | -0.883 (active) | 0.036 | -0.007 | 0.03 | 0.026 | 0.075 | -0.81 (active) | 0.004 | -0.063 | -0.011 | 0.026 | -0.002 | 0.061 | 0.062 | -0.016 | -0.016 |
| CSE1L (UniProt P55060) | -0.041 | 0.039 | -0.066 | -0.026 | -0.08 | 0.012 | -0.005 | 0.007 | -0.101 | 0.068 | -0.037 | -0.067 | -0.162 | -0.071 | 0.05 | 0.015 | 0.058 | 0.035 | -0.059 | -0.018 |
| CMTR1 (UniProt Q8N1G2) | -0.054 | 0 | -0.059 | -0.01 | -0.059 | 0.035 | -0.033 | 0.044 | -0.03 | 0.029 | -0.022 | -0.015 | -0.135 | -0.01 | -0.025 | 0.026 | 0.002 | 0.004 | -0.083 | -0.009 |
| CHCHD1 (UniProt Q96BP2) | -0.084 | 0.081 | -0.007 | 0.02 | -0.057 | -0.031 | -0.153 | 0.105 | 0.077 | 0.104 | 0.017 | -0.142 | -0.149 | -0.023 | 0.03 | 0.023 | 0.009 | 0.031 | -0.015 | -0.169 |
| CD81 (UniProt P60033) | 0.089 | -0.026 | 0.051 | 0.016 | 0.079 | -0.015 | 0.108 | 0.131 | 0.041 | 0.05 | -0.051 | 0.222 | 0.21 | 0.231 | -0.028 | -0.074 | 0.065 | 0.052 | 0.066 | -0.166 |
| CDC42BPA isoform 6 (UniProt Q5VT25) | 0.051 | 0.102 | 0.28 | -0.682 (active) | -0.254 | 0.135 | 0.036 | 0.008 | -0.185 | 0.037 | -0.325 | -0.334 | -0.06 | -0.003 | 0.012 | 0.051 | 0.115 | 0.11 | -0.041 | -0.203 |
| CPSF7 isoform 3 (UniProt Q8N684) | 0.07 | -0.107 | 0.028 | -0.552 (active) | 0.012 | 0.044 | 0.003 | -0.027 | -0.048 | -0.048 | -0.063 | 0.025 | 0.027 | 0.013 | -0.023 | 0.01 | 0.001 | -0.069 | 0.054 | -0.035 |
| CSNK2A2 (UniProt P19784) | -0.042 | -0.008 | -0.009 | 0.016 | -0.056 | -0.019 | -0.009 | 0.038 | -0.033 | -0.019 | -0.069 | 0.008 | -0.052 | 0.069 | -0.015 | 0.086 | 0.011 | 0.873 (active) | -0.076 | 0.022 |
| CPD (UniProt O75976) | -0.07 | 0.01 | -0.007 | -0.033 | 0.026 | -0.029 | -0.029 | 0.026 | 0.055 | -0.009 | 0.002 | 0.032 | -0.101 | -0.008 | 0.016 | 0.019 | 0.018 | 0.032 | -0.034 | -0.111 |
| CNTN4 (UniProt Q8IWV2) | -0.109 | 0.008 | 0.06 | 0.01 | 0.003 | -0.13 | 0.131 | 0.032 | -0.097 | 0.224 | 0.016 | -0.056 | 0.614 | -0.085 | -0.106 | 0.017 | 0.141 | -0.197 | -0.18 | 0.088 |
| CETN3 (UniProt O15182) | -0.052 | -0.249 (active) | -0.051 | 0.04 | 0.068 | -0.013 | -0.026 | -0.006 | 0.086 | 0.112 | -0.016 | -0.059 | -0.031 | -0.102 | 0.033 | -0.126 | -0.002 | 0.032 | -0.1 | -0.061 |
| CSTF2 (UniProt P33240) | -0.05 | -0.061 | -0.029 | 0.074 | 0.007 | 0.047 | -0.011 | -0.014 | 0.028 | -0.046 | 0.015 | -0.054 | 0.086 | -0.031 | -0.028 | -0.08 | -0.011 | 0.07 | -0.049 | -0.042 |
| CD63 (UniProt P08962) | -0.069 | -0.059 | -0.023 | 0.074 | 0.021 | 0.002 | -0.047 | 0.002 | 0.043 | -0.003 | -0.026 | -0.001 | -0.05 | -0.035 | -0.004 | -0.066 | 0.026 | 0.02 | 0.051 | -0.063 |
